Laboratory results from PubChem BioAssay (EPA / NIEHS).
Results filed as inconclusive are left out. Calls of active or inactive are those of the source. How the source made its calls: active means hit-call score of the fitted dose curve at least 0.9, where 1 is the maximum; inconclusive means response in the unintended direction; inactive means score below 0.9.

Molecular target: human Peroxisome Proliferator-activated Receptor alpha (PPARa), PPARA (gene 5465) (UniProt Q07869)
Assay: ATG_PPARa_TRANS: Attagene TRANS-FACTORIAL HepG2 Assay for human Peroxisome Proliferator-activated Receptor alpha (PPARa) (AID 2283001);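 on AC50: potency for gain of reporter signal over DMSO so agonist or activator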
In short: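 Read-out is fluorescence of reporter cDNA fragments resolved by capillary electrophoresis after RT-PCR. Human HepG2 liver cells carried transfected PPARa-Gal4 chimera and GAL4-UAS reporter units, treated 24 h; activity scored as increase over DMSO.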

Sequence of human Peroxisome Proliferator-activated Receptor alpha (PPARa), PPARA (gene 5465) (Q07869 whole entry, looked up): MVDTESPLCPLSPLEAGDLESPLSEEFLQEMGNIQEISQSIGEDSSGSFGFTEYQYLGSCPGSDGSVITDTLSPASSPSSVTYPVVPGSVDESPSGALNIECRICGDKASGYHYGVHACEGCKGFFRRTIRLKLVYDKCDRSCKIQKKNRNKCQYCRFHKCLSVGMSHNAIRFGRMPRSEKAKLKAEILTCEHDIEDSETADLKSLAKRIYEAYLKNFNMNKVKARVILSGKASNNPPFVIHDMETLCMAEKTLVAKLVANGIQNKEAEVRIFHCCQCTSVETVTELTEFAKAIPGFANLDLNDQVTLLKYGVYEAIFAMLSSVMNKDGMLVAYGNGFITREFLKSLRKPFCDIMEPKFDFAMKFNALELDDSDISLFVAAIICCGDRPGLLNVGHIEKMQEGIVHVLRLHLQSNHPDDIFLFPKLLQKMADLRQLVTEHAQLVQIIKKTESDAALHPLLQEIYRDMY

| Structure (SMILES) | outcome | AC50 |
| --- | --- | --- |
| CN(C)[C@@H]1C(=O)C(C(N)=O)=C(O)[C@@]2(O)C(=O)C3=C(O)c4c(O)ccc(Cl)c4[C@@](C)(O)[C@H]3C[C@@H]12 | inactive |  |
| Nc1ccc(-c2ccccc2)cc1 | inactive |  |
| CCN(N=O)C(N)=O | inactive |  |
| O=CCCl | inactive |  |
| CCCCCCCCCCBr | inactive |  |
| BrCC(Br)c1ccccc1 (stereo not given) | inactive |  |
| Cc1cc(Cl)ccc1O | inactive |  |
| BrCCCCBr | inactive |  |
| Brc1c(Br)c(Br)c(Oc2c(Br)c(Br)c(Br)c(Br)c2Br)c(Br)c1Br | inactive |  |
| CN(N=O)C(N)=O | inactive |  |
| CCNc1nc(NCC)nc(SC)n1 | inactive |  |
| Brc1ccc(Oc2c(Br)cc(Br)cc2Br)c(Br)c1 | inactive |  |
| Clc1cnc(Oc2ccc(Oc3ncc(Cl)cc3Cl)cc2)c(Cl)c1 | inactive |  |
| CCCCCCCCBr | inactive |  |
| Cc1cc(Cl)ccc1OCCCC(=O)O | inactive |  |
| CCCCC(CC)C(=O)Cl (stereo not given) | inactive |  |
| CCCCCCCCCCCCBr | inactive |  |
| Nc1nc(=S)[nH][nH]1 | inactive |  |
| N#Cc1ccccc1N | inactive |  |
| N#Cc1ccccc1Cl | inactive |  |
| c1csc(-c2ccc(-c3cccs3)s2)c1 | inactive |  |
| OCC(c1ccc(Cl)cc1)c1ccc(Cl)cc1 |  | 55 µM (active) |
| CC(=O)CN(CC(C)=O)N=O | inactive |  |
| CCC[CH2][Sn]([CH2]CCC)([CH2]CCC)[CH2]CCC | inactive |  |
| Cc1ccc(CCl)cc1 | inactive |  |
| c1ccc2c(c1)Oc1ccccc1O2 | inactive |  |

Molecular target: human Peroxisome Proliferator-activated Receptor delta (PPARd), PPARD (gene 5467) (UniProt Q03181)
Sequence (Q03181 whole entry, looked up): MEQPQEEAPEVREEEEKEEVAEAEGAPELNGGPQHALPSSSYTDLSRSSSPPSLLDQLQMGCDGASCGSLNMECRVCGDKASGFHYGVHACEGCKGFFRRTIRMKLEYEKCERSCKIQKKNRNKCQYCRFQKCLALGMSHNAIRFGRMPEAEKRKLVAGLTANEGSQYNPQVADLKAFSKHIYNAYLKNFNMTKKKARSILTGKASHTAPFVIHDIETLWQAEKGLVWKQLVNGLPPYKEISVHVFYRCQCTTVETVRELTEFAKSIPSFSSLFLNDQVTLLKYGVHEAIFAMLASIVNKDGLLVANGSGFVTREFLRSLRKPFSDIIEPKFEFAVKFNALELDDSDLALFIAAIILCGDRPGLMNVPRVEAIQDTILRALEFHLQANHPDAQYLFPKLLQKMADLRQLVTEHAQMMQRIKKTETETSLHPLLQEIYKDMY
Assay: ATG_PPARd_TRANS: Attagene TRANS-FACTORIAL HepG2 Assay for human Peroxisome Proliferator-activated Receptor delta (PPARd) (AID 2283002)
In short: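 Transient HepG2 transfection (multiple GAL4-UAS RTUs, chimeric receptor-Gal4); 24 h dosing; total RNA → oligo(dT) RT → PCR → 6-FAM primer extension → HpaI cut → CE. Positive direction vs DMSO.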

| Structure (SMILES) | outcome |
| --- | --- |
| CN(C)[C@@H]1C(=O)C(C(N)=O)=C(O)[C@@]2(O)C(=O)C3=C(O)c4c(O)ccc(Cl)c4[C@@](C)(O)[C@H]3C[C@@H]12 | inactive |
| Nc1ccc(-c2ccccc2)cc1 | inactive |
| C=C(C)[C@@H]1CC=C(C=O)CC1 | inactive |
| Brc1c(Br)c(Br)c(Oc2c(Br)c(Br)c(Br)c(Br)c2Br)c(Br)c1Br | inactive |
| CC(C)(c1ccc(O)c(-c2ccccc2)c1)c1ccc(O)c(-c2ccccc2)c1 | inactive |
| O=[N+]([O-])c1cc([As](=O)(O)O)ccc1O | inactive |
| N#Cc1ccccc1Cl | inactive |
| CCOP(=S)(OCC)O/N=C(\C#N)c1ccccc1 | inactive |
| c1csc(-c2ccc(-c3cccs3)s2)c1 | inactive |
| OC(c1ccc(Cl)cc1)(c1ccc(Cl)cc1)c1cccnc1 | inactive |
| CC(C)C(C)(N)C#N (stereo not given) | inactive |
| CC(C)CC(C)(c1ccc(O)cc1)c1ccc(O)cc1 | inactive |
| FC(F)OCC(F)(F)C(F)(F)F | inactive |
| CC(=O)CN(CC(C)=O)N=O | inactive |
| Cc1cc(-c2cc(C)c(N)c(C)c2)cc(C)c1N | inactive |
| CC(=O)C(F)(F)C(F)(F)F | inactive |
| CC(F)(F)CC(F)(F)F | inactive |
| COC(F)(C(F)(F)C(F)(F)F)C(F)(C(F)(F)F)C(F)(F)F (stereo not given) | inactive |
| COC(=O)Nc1cccc(OC(=O)Nc2cccc(C)c2)c1 | inactive |
